activity, negative = inhibition and Potency data for 37 compounds are collected here from PubChem BioAssay (NCATS).

A short description of assay [1]: qHTS profiling for inhibitors of Plasmodium falciparum proliferation (AID 504749).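 For activity, negative = inhibition: 0% = DMSO vehicle and full inhibition = artemisinin control.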 Note: nearly all actives have a fitted effect of over 60% in size. The following applies: P. falciparum in erythrocytes, SYBR Green DNA, 72 h. An outline of the steps:
(§1)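 Infected RBCs, 0.3% parasitemia/2.5% Hct final; cpd 72 h, 37 C, 5% CO2; lysis buffer with saponin/triton/SYBR Green I, o/n RT dark; FI 485/535; norm. to artemisinin (0.29 uM) and DMSO.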
(In general: In qHTS, concentration-response curves come from the screen itself.)

In the next assay the test system is 3D7. The assay is described as above. The following applies: P. falciparum in erythrocytes, SYBR Green DNA, 72 h; series mostly up to 28.7 µM. An outline of the steps: as §1
In another assay the test system is 7G8. The description is as above. The following applies: P. falciparum in erythrocytes, SYBR Green DNA, 72 h; series mostly up to 28.7 µM. An outline of the steps:
as §1

The next assay concerns AA1029. The description is as above. The following applies: P. falciparum in erythrocytes, SYBR Green DNA, 72 h; series mostly up to 28.7 µM. An outline of the steps: as §1
Another assay concerns AS120. The assay is described as above. The following applies: P. falciparum in erythrocytes, SYBR Green DNA, 72 h; series mostly up to 28.7 µM. The procedure, abridged:
as §1

[2] abbreviates: at 28.7 µM (top of the series), parasite line A.
Setting [3] is: at 28.7 µM (top of the series), parasite line B.
The mark [4] stands for this setting: at 12.8 µM (top of the series), parasite line A.
Setting [5] is: at 12.8 µM (top of the series), parasite line B.

Records with an inconclusive call do not appear. The source made the active and inactive calls. Calls come from the whole dose curve; as a rule, active = well fitted inhibition curve with a large enough effect; inconclusive = small, poorly fitted or top-dose-only effect; inactive = flat fitted curve, though single readings scatter.
Potency is the fitted concentration of half-maximal effect.

As to `COc1ccc(C(=O)N2CCCC2=O)cc1`, the figures for the activity, negative = inhibition in assay [1] (setting [2]) and in assay [1] (setting [3]) were 4.48% (inactive) and 11% (inactive), respectively. Also, the Potency entry in the assay with 3D7, in the assay with 7G8, in the assay on AA1029 and in the assay on AS120 was “inactive” each time.
`COP(=S)(OC)Oc1ccc(Sc2ccc(OP(=S)(OC)OC)cc2)cc1`: the activity, negative = inhibition is 7.58% (inactive) in assay [1] (setting [2]) and 4.24% (inactive) in assay [1] (setting [3]). The Potency entry in the assay with 3D7, in the assay on 7G8, with AA1029 and in the assay with AS120 was “inactive” each time.
Regarding `N#Cc1nn(-c2c(Cl)cc(C(F)(F)F)cc2Cl)c(N)c1S(=O)C(F)(F)F` (stereo not drawn), the Potency in assay [1] (parasite line A) was 5.01 µM (active); in assay [1] (parasite line B) it was 8.91 µM (active); in the assay with 3D7, 8.91 µM (active); in the assay on 7G8, 3.55 µM (active); with AA1029, 8.91 µM (active).
For the compound `C[C@]12CC[C@H]3[C@@H](CC=C4C[C@@H](O)CC[C@@]43C)[C@@H]1CC[C@@H]2O`, the results for the activity, negative = inhibition in assay [1] (setting [2]) and in assay [1] (setting [3]) were 1.98% (inactive) and 6.49% (inactive), respectively. Besides, the Potency result in the assay with 3D7, in the assay on 7G8, in the assay on AA1029 and with AS120 was “inactive” throughout.
`O=C(CCCN1CCC(n2c(=O)[nH]c3ccccc32)CC1)c1ccc(F)cc1`: the Potency in assay [1] (parasite line A) is 3.16 µM (active); in assay [1] (parasite line B), 3.16 µM (active); in the assay with 3D7, 1 µM (active); with 7G8 it was 0.158 µM (active); with AA1029, 3.55 µM (active); in the assay on AS120, 2.24 µM (active).
As to `CCN(CC)CCOC(=O)C(C)(c1ccccc1)c1ccccc1`, the activity, negative = inhibition in assay [1] (setting [2]) is -27.7% (inactive). Besides, the Potency entry with 3D7 was “inactive”. For the same compound, the Potency is 5.01 µM (active) in the assay on 7G8 and 4.47 µM (active) in the assay on AA1029.
With `Oc1ccc2[nH]cc(CCCCN3CC=C(c4ccccc4)CC3)c2c1`, in the assay on 7G8, the Potency was 3.98 µM (active).
Regarding `CN1CCc2cc(Cl)c(O)cc2[C@H]2c3ccccc3CC[C@@H]21`, in assay [1] (setting [3]), the activity, negative = inhibition is -29.7% (inactive). Also, the Potency in the assay on 7G8 was 11.2 µM (active).
Turning to `CCCCCCCCC(=O)NCc1ccc(O)c(OC)c1`, the activity, negative = inhibition in assay [1] (setting [2]) is -0.439% (inactive); in assay [1] (setting [3]), 7.79% (inactive). Besides, the Potency entry in the assay on 3D7, with 7G8, with AA1029 and in the assay with AS120 was “inactive” throughout.
For the compound `Cc1c(Cl)c(=O)oc2cc(OP(=O)(OCCCl)OCCCl)ccc12`, the Potency in assay [1] (parasite line A) is 8.91 µM (active); in the assay on 7G8 it was 12.6 µM (active); in the assay on AA1029 it was 11.2 µM (active); in the assay with AS120, 11.2 µM (active).
Regarding `CCNc1nc(Cl)nc(NCC)n1`, the activity, negative = inhibition in assay [1] (setting [2]) is 3.24% (inactive). The Potency entry with 3D7, with 7G8, in the assay on AA1029 and with AS120 was “inactive” in each case.
With `CN1C(=O)[C@@H](NC(=O)c2cc3ccccc3[nH]2)N=C(c2ccccc2)c2ccccc21`, in the assay with 7G8, the Potency is 11.2 µM (active).
On to `NC(=O)OCCCc1ccccc1`, for which the activity, negative = inhibition is -9.09% (inactive) in assay [1] (setting [2]) and 10.5% (inactive) in assay [1] (setting [3]). Besides, the Potency result in the assay with 3D7, in the assay with 7G8, in the assay with AA1029 and in the assay with AS120 was “inactive” each time.
Turning to `CC[C@]1(O)CC[C@H]2[C@@H]3CCC4=CCCC[C@@H]4[C@H]3CC[C@@]21C`, in the assay on 3D7, the Potency entry was “inactive”. Moreover, in the assay on 7G8, the Potency is 7.94 µM (active).
Regarding `CCC1(c2ccccc2)CCC(=O)NC1=O` (stereo not drawn), the figures for the activity, negative = inhibition in assay [1] (setting [2]) and in assay [1] (setting [3]) were 14.1% (inactive) and 13.3% (inactive), respectively. Also, the Potency result with 3D7, in the assay on AA1029 and in the assay on AS120 was “inactive” in each case.
For `OC(O)C(Cl)(Cl)Cl`, the activity, negative = inhibition is 9.58% (inactive) in assay [1] (setting [2]) and 19.3% (inactive) in assay [1] (setting [3]). Moreover, the Potency result with 3D7, in the assay on AA1029 and in the assay on AS120 was “inactive” each time.
For `NCc1cccnc1`, the values for the activity, negative = inhibition in assay [1] (setting [2]) and in assay [1] (setting [3]) were -9.24% (inactive) and -2.31% (inactive), respectively. The Potency entry with 3D7, in the assay with 7G8, in the assay on AA1029 and in the assay with AS120 was “inactive” throughout.
For the compound `O=C(NC(=O)c1c(F)cccc1F)Nc1cc(Cl)c(OC(F)(F)C(F)C(F)(F)F)cc1Cl` (stereo not drawn), in the assay on AS120, the Potency is 8.91 µM (active).
Take `C#C[C@]1(O)CC[C@H]2[C@@H]3CCC4=CC(=O)CCC4=C3C=C[C@@]21CC`: the figures for the Potency (in assay [1] (parasite line B); with 3D7; in the assay with 7G8) were 6.31 µM (active), 7.94 µM (active) and 11.2 µM (active), respectively.
In the case of `OC(c1ccccc1)(c1ccccc1)C1CCNCC1`, the activity, negative = inhibition in assay [1] (setting [4]) is 1.93% (inactive); in assay [1] (setting [5]), 13.2% (inactive). The Potency result in the assay on 3D7, in the assay with AA1029 and in the assay on AS120 was “inactive” in each case.
Regarding `CN1C(=O)CN=C(c2ccccc2)c2cc([N+](=O)[O-])ccc21`, the activity, negative = inhibition in assay [1] (setting [2]) was 1.56% (inactive); in assay [1] (setting [3]), -3.67% (inactive). For the same compound, the Potency entry in the assay with 3D7, with 7G8, with AA1029 and in the assay on AS120 was “inactive” each time.
For the compound `C=CCOC(Cn1ccnc1)c1ccc(Cl)cc1Cl` (stereo not drawn), the Potency is 10 µM (active) in assay [1] (parasite line B); 11.2 µM (active) in the assay with 3D7; 2 µM (active) in the assay with 7G8; 8.91 µM (active) in the assay with AA1029; 5.01 µM (active) with AS120.
As for `CC(C)(O)C(Cl)(Cl)Cl`, the Potency is 11.2 µM (active) in assay [1] (parasite line A); 12.6 µM (active) in assay [1] (parasite line B); 2 µM (active) in the assay on 3D7; 0.316 µM (active) in the assay on 7G8; 12.6 µM (active) with AA1029; 4.47 µM (active) with AS120.
Regarding `CN1C[C@@H](NS(=O)(=O)N(C)C)C[C@@H]2c3cccc4c3c(cn4C)C[C@H]21`, the activity, negative = inhibition is -15.7% (inactive) in assay [1] (setting [2]) and -6.34% (inactive) in assay [1] (setting [3]). In addition, the Potency result with 3D7, in the assay on 7G8 and in the assay with AS120 was “inactive” each time.
In the case of `O=C1NCN(c2ccccc2)C12CCN(CCCOc1ccc(F)cc1)CC2`, the activity, negative = inhibition in assay [1] (setting [3]) was -11.5% (inactive). Further, the Potency result in the assay on 3D7 was “inactive”. In addition, the Potency with 7G8 was 11.2 µM (active).
As to `C[C@H]1C(=O)O[C@@H]2CCN3CC=C(COC(=O)[C@](C)(O)[C@]1(C)O)[C@H]23`, the activity, negative = inhibition was -7.4% (inactive) in assay [1] (setting [2]) and -1.5% (inactive) in assay [1] (setting [3]). In addition, the Potency result with 3D7, in the assay with 7G8, with AA1029 and in the assay with AS120 was “inactive” in each case.
Regarding `COP(=O)(OC)OC=C(Cl)Cl`, the activity, negative = inhibition is 5.3% (inactive) in assay [1] (setting [2]) and 13.3% (inactive) in assay [1] (setting [3]). Besides, the Potency result in the assay on 3D7, in the assay on AA1029 and in the assay on AS120 was “inactive” in each case.
For the compound `C[C@]12Cc3nonc3C[C@@H]1CC[C@@H]1[C@@H]2CC[C@@]2(C)[C@H]1CC[C@]2(C)O`, the activity, negative = inhibition in assay [1] (setting [3]) is -29.5% (inactive). For the same compound, the Potency result in the assay with 3D7, in the assay with AA1029 and with AS120 was “inactive” throughout.
As to `COCC(=O)N(c1c(C)cccc1C)C(C)C(=O)OC` (stereo not drawn), the Potency entry in the assay on 3D7, in the assay on 7G8 and with AA1029 was “inactive” throughout.
Take `CCC1(CC)C(=O)NC(=O)NC1=O`: the activity, negative = inhibition was -0.0726% (inactive) in assay [1] (setting [2]) and 11.2% (inactive) in assay [1] (setting [3]). The Potency result with 3D7, in the assay on AA1029 and in the assay with AS120 was “inactive” in each case.
Regarding `CC(C)(C)OC(=O)c1ncn2c1[C@@H]1CCCN1C(=O)c1c(Br)cccc1-2`, the activity, negative = inhibition in assay [1] (setting [2]) was 0.318% (inactive); in assay [1] (setting [3]) it was 11.2% (inactive). Besides, the Potency entry in the assay on 3D7, in the assay on AA1029 and with AS120 was “inactive” each time.
Take `ClC1=C(Cl)C2(Cl)C(CBr)CC1(Cl)C2(Cl)Cl` (stereo not drawn): the activity, negative = inhibition in assay [1] (setting [2]) is -10.4% (inactive); in assay [1] (setting [3]) it was -10.5% (inactive). Also, the Potency result in the assay on AA1029 and in the assay on AS120 was “inactive” each time.
In the case of `COP(=O)(OC)C(O)C(Cl)(Cl)Cl` (stereo not drawn), in assay [1] (setting [3]), the activity, negative = inhibition was 2.48% (inactive). For the same compound, the Potency result with 3D7, in the assay on 7G8 and with AA1029 was “inactive” throughout.
For the compound `Cc1ncc2n1-c1ccc(Cl)cc1C(c1ccccc1F)=NC2`, the activity, negative = inhibition is 7.97% (inactive) in assay [1] (setting [2]) and -15.6% (inactive) in assay [1] (setting [3]). Besides, the Potency result in the assay with 3D7, in the assay with 7G8, in the assay with AA1029 and in the assay with AS120 was “inactive” each time.
As for `Nc1ccc(N)cc1`, the Potency with 3D7 was 8.91 µM (active).
With `CC(C)[N+](C)(CCC(C(N)=O)(c1ccccc1)c1ccccc1)C(C)C`, the activity, negative = inhibition was -4.63% (inactive) in assay [1] (setting [4]) and 4.79% (inactive) in assay [1] (setting [5]). Besides, the Potency result in the assay with 3D7, with AA1029 and in the assay with AS120 was “inactive” in each case.
For the compound `CNC(=O)Oc1cccc2ccccc12`, the activity, negative = inhibition is -7.78% (inactive) in assay [1] (setting [2]) and -8.17% (inactive) in assay [1] (setting [3]). In addition, the Potency result in the assay with 3D7, in the assay on AA1029 and in the assay with AS120 was “inactive” each time.
